Assay results reported in PubChem BioAssay (NCI).
About 83,000 compounds went through this panel and 20% of them were active in at least one assay; those are over-represented in the sample as a whole.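 Single-concentration screen, 48 h exposure, 96-well plates. Endpoint: percent growth. Below 10 = active.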 A number with no mark means an inactive call. Activity calls are given as the source filed them.

Columns and labels:
Assay in all cases: NCI-60 one-dose screen, 48 h (100 = growth as untreated, 0 = no growth, -100 = all killed)
Details in all cases: 10 µM
DU-145 prostate = test system: DU-145 prostate
K-562 leukemia = test system: K-562 leukemia
MALME-3M melanoma = test system: MALME-3M melanoma
MDA-MB-231 breast = test system: MDA-MB-231 breast
RXF 393 renal = test system: RXF 393 renal
SF-268 CNS = test system: SF-268 CNS
SF-295 CNS = test system: SF-295 CNS
SF-539 CNS = test system: SF-539 CNS
UACC-257 melanoma = test system: UACC-257 melanoma
M14 melanoma = test system: M14 melanoma
HCT-15 colon = test system: HCT-15 colon
HT29 colon = test system: HT29 colon
SNB-75 CNS = test system: SNB-75 CNS
SNB-19 CNS = test system: SNB-19 CNS
U251 CNS = test system: U251 CNS
SK-MEL-5 melanoma = test system: SK-MEL-5 melanoma
UACC-62 melanoma = test system: UACC-62 melanoma
LOX IMVI melanoma = test system: LOX IMVI melanoma
SK-MEL-28 melanoma = test system: SK-MEL-28 melanoma
PC-3 prostate = test system: PC-3 prostate

SMILES | growth (DU-145 prostate) | growth (K-562 leukemia) | growth (MALME-3M melanoma) | growth (MDA-MB-231 breast) | growth (RXF 393 renal) | growth (SF-268 CNS) | growth (SF-295 CNS) | growth (SF-539 CNS) | growth (UACC-257 melanoma) | growth (M14 melanoma) | growth (HCT-15 colon) | growth (HT29 colon) | growth (SNB-75 CNS) | growth (SNB-19 CNS) | growth (U251 CNS) | growth (SK-MEL-5 melanoma) | growth (UACC-62 melanoma) | growth (LOX IMVI melanoma) | growth (SK-MEL-28 melanoma) | growth (PC-3 prostate)
CCC(OC(=O)CC(C)C)c1ccccc1 (stereo unspecified) | 103% | 99.6% | 110% | 106% | 98.2% | 93.7% | 94.7% | 98.4% | 80.6% | 102% | 101% | 93.6% | 91.1% | 105% | 86.9% | 100% | 102% | 96.1% | 106% | –
COc1cc2nc(Sc3sc(N)nc3C)n(-c3ccc(Oc4ccccc4)cc3)c(=O)c2cc1OC | 98.3% | 78.6% | 98.3% | 90.1% | 85.9% | 102% | 85.4% | 81.3% | 89.7% | 81.6% | 79.9% | 75% | 86.7% | 105% | 87.6% | – | 81.4% | 78.3% | 97.9% | 65.2%
COc1ccc(C(=O)/C=C/c2cc(-c3ccc(OC)c(OC)c3)n[nH]2)cc1OC | -25.8% (active) | 5.44% (active) | -47.5% (active) | -18.7% (active) | -79.3% (active) | -28% (active) | 18% | -99.3% (active) | 11.7% | 18.1% | -68.1% (active) | -61.1% (active) | -0.863% (active) | 2.04% (active) | -94.5% (active) | 4.15% (active) | 16.3% | -86.8% (active) | -65.5% (active) | –
COc1ccc(C2=NNC(c3sc(Cl)nc3Cl)C2)cc1 (stereo unspecified) | 86.6% | 7.31% (active) | 74.3% | 67.3% | 71.7% | 73% | 102% | 110% | 94% | 59.7% | 34.2% | 85.9% | 101% | 95.6% | 93.7% | – | 96% | 9.86% (active) | 98.9% | 89.6%
CC(=O)Nc1ccc(Sc2ccc(NC(C)=O)cc2)cc1 | 102% | 96.2% | 102% | 100% | 109% | 102% | 102% | 92% | 94.4% | 98.2% | 98.9% | 91.2% | 84.1% | 106% | 95.9% | 105% | 96.5% | 96.3% | 102% | –
Cc1ccc(C(=O)O)c(N)c1C | 101% | 92.1% | 85.7% | 118% | 111% | 95.9% | 92.6% | 103% | 108% | 96.4% | 99.7% | 101% | 82.6% | 107% | 100% | 107% | 103% | 93.8% | 122% | –
Fc1cc(-c2ncc(-c3cc(F)c(F)c(F)c3)c(NC3CCCCCC3)n2)cc(F)c1F | 105% | 101% | 140% | 104% | 96.1% | 107% | 90.1% | 105% | 87.6% | 109% | 97% | 115% | 85.7% | 99.7% | 83.4% | – | 89.4% | 102% | 98.4% | 90.6%
CCCOCC(O)CNCCN (stereo unspecified) | 127% | 99.3% | 106% | 97.5% | 110% | 113% | 94.2% | 93.2% | 95.9% | 109% | 98.2% | 102% | 93.4% | 102% | 95.5% | 106% | 101% | 104% | 110% | –
C=C1C(=O)O[C@H]2[C@H]1CC/C(COC(=O)OCCCCCOC(=O)OC/C1=C/CC[C@@]3(C)O[C@H]3[C@H]3OC(=O)C(=C)[C@@H]3CC1)=C\CC[C@@]1(C)O[C@@H]21 | -4.53% (active) | 1.11% (active) | -30.1% (active) | -87% (active) | -69.8% (active) | 7.62% (active) | 45.4% | -33.1% (active) | -87% (active) | -45.5% (active) | -87.7% (active) | -85.6% (active) | 80.3% | – | 4.2% (active) | -78.8% (active) | -26.4% (active) | -90.1% (active) | -11% (active) | -25.9% (active)
COc1ccc(-c2oncc2-c2cc(OC)c3c(c2)OCO3)cc1 | 34.2% | 13.8% | 52.4% | 54.1% | 17.4% | 50.2% | 12.3% | -16% (active) | 45.1% | 13.1% | 15.9% | 6.55% (active) | -9.45% (active) | 46.2% | – | 17.9% | 50.7% | 34.2% | 37% | 40.4%
FC(F)(F)c1ccc(-c2cnc(Br)nc2NC2CCCCCC2)cc1 | 74.9% | 10.6% | -42.4% (active) | 62.4% | 52.7% | 43.6% | -33.2% (active) | 82.4% | -1.23% (active) | 23.1% | 73.1% | 22.3% | 63.2% | 42.9% | – | 17.9% | 14.4% | 40.1% | 36.1% | 5.8% (active)
Nc1nsc(C(=O)c2ccc(O)cc2)n1 | 105% | 107% | 109% | 90.4% | 120% | 101% | 99.4% | 92.9% | 87% | 105% | 102% | 106% | 101% | 103% | – | – | 89% | 89.3% | 100% | 76.1%
CCCCn1c(=O)[nH]c2c(c1=O)C(c1ccc(Cl)cc1)c1c([nH]c(=O)n(CCCC)c1=O)N2 | 105% | 105% | 89.8% | 106% | 109% | 99% | 89.8% | 101% | 96.8% | 96.6% | 95.6% | 97.2% | 91.7% | 99.5% | – | 102% | 98.2% | 94.9% | 102% | 93.4%
COc1cc(C(c2c[nH]c3ccccc23)N2CCCC2)ccc1OCc1ccccc1 (stereo unspecified) | 95.9% | 71.2% | 81.8% | 58.4% | 52.9% | 74.6% | 93.8% | 4.28% (active) | 85.3% | 88.2% | 77.1% | 78.5% | 41.3% | 87.5% | – | 75.6% | 60.9% | 68.9% | 98% | –
COc1cc(-c2cc(-c3cc(OC)c(OC)c(OC)c3)nc3nc(N)[nH]c(=O)c23)ccc1Oc1ccnc2cc(Cl)ccc12 | 33.9% | 10.6% | 59% | 36.7% | -13% (active) | 47.2% | 93.5% | -59.7% (active) | 66.6% | 12.6% | 14.6% | 104% | -8.67% (active) | – | 23% | 27% | 49.8% | 27.8% | 56.9% | 25.9%
CCOC(=O)c1ccc(NC(=O)Nc2nncs2)cc1 | -18% (active) | 7.79% (active) | 22.2% | 14.8% | -15.2% (active) | 29.3% | -39.9% (active) | 14.6% | 67.9% | 4.02% (active) | 17.5% | 1.75% (active) | 19.6% | 58.3% | – | -21.2% (active) | 31.2% | 13% | 42.2% | 20.7%
O=C1CC(c2cccc(-c3cccnc3)c2)=Nc2ccc(Br)cc2N1 | 65.8% | 54.2% | 40.9% | 43.6% | 40.2% | 44.1% | 48.7% | 55.7% | 38.5% | 37.8% | 61.9% | 56.6% | 11.6% | – | 27.2% | 8.01% (active) | 47.3% | 55.8% | 67.5% | 30.8%
